NSD2 inh: blocks human histone methyltransferase NSD2; NSD2 peptide methylation, AlphaScreen, 120 min; inhibition, % at 12.5 µM; hit rate 0.54% among 310,000; in the data active = inhibition above about 50%
AF4-AF9 inh: MLL-AF4/AF9 protein interaction inhibition; P42568; inhibition, % at 10 µM; hit rate 0.47% among 350,000; AlphaScreen, biotin-AF4 peptide binding to FLAG-AF9;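 active = every replicate reaching a set inhibition limit, whatever the replicate mean, cut at about 25% in these data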;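 also: 0% = plate neutral control median and 100% = total signal loss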
Target sequence (P42568 whole entry, looked up): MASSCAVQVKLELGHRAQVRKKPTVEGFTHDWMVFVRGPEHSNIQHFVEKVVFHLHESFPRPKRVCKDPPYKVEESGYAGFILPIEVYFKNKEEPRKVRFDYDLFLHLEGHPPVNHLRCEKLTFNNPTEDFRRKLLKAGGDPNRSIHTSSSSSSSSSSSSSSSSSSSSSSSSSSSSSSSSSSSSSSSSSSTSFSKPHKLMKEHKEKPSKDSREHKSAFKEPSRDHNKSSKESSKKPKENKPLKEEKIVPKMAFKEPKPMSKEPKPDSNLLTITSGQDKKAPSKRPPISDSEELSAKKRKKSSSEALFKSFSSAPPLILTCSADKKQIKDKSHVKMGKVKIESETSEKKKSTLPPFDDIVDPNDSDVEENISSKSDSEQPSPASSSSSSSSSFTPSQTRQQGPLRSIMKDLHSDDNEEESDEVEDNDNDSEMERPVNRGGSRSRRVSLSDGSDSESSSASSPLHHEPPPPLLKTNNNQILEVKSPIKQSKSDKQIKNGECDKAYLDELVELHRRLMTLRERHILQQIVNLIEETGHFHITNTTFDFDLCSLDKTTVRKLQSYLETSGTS
RAD52 anneal inh: blocks human RAD52 DNA annealing; recombinant RAD52 DNA annealing, FRET fluorescence; hit rate 0.46% among 360,000; P43351; AID 651710; inhibition, % at 18.7 µM;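 active = every replicate showing at least 50% inhibition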
CASP6 VEID inh: inhibitors of human caspase-6; purified caspase-6, Z-VEID-R110 cleavage fluorescence; hit rate 0.53% among 350,000; P55212; inhibition, % at 12.5 µM;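 active = mean inhibition across replicates at least about 35%, with every replicate also reaching that limit, limit read from the data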;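 also: 0% = median of neutral control wells and 100% = no fluorescence left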
rRNA inh HTS: selective bacterial rRNA inhibition in E. coli; E. coli WT GFP vs humanized-ribosome RFP mutants, fluorescence, 24 h; active compounds read low; DMSO median 0, no signal -100; GFP signal change (wild-type ribosome), % (concentration not given with the values); hit rate 1.6% among 350,000; AID 720706;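 active = significant combined selectivity score with lowered wild-type GFP, culture density cut under 30%, mutant RFP and density less affected; inactive = any of these conditions unmet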
The depositor's hits bear a star; ! = a repeat was not active. Hits are enriched below; roughly 2.5% of the tested compounds scored in any of these assays.

For COCCCNCCOc1ccc(C(C)(C)c2ccccc2)cc1 the results were NSD2 inh 0, AF4-AF9 inh 6, RAD52 anneal inh 2, CASP6 VEID inh -6 and rRNA inh HTS -43.
Screening CCOc1ccc(NC(=O)CN2C(=O)COc3ccc(S(=O)(=O)N4CCCC4)cc32)cc1 returned NSD2 inh -2, AF4-AF9 inh 0, RAD52 anneal inh -5, CASP6 VEID inh 2 and rRNA inh HTS -23*.
COc1ccc2c3c([nH]c2c1)[C@@H](CO)N(C(=O)c1ccccc1)CC31CN(C(=O)NC(C)C)C1 was read as AF4-AF9 inh 0, RAD52 anneal inh 2 and rRNA inh HTS 4.
Screening CCN(c1ccccc1)S(=O)(=O)c1ccc(Cl)nc1 returned NSD2 inh -6, AF4-AF9 inh 1, RAD52 anneal inh -9, CASP6 VEID inh -2 and rRNA inh HTS 5.
CCCC#Cc1ccc([C@H]2[C@H]3CN(C(=O)c4cccc(F)c4)CC(=O)N3[C@H]2CO)cc1 was read as rRNA inh HTS 4.
For O=C(Nc1ccccc1)N[C@@H]1CC[C@@H](CCn2cc(-c3ccccc3F)nn2)O[C@@H]1CO the results were AF4-AF9 inh -3, RAD52 anneal inh -8, CASP6 VEID inh 1 and rRNA inh HTS -2.
NS(=O)(=O)c1cccc(NC(=O)c2cccc(-c3ccc(O)cc3)c2)c1 was read as NSD2 inh 1, AF4-AF9 inh 0, RAD52 anneal inh -6, CASP6 VEID inh 0 and rRNA inh HTS -26*.
`CN(C(=O)c1ccc(Cl)cc1)c1ccc(OCC(=O)Nc2cc(C(=O)O)ccc2Cl)cc1` gave NSD2 inh 7, AF4-AF9 inh -7, RAD52 anneal inh -3, CASP6 VEID inh 36* and rRNA inh HTS -7.
`CN(C)CC#Cc1ccc([C@@H]2[C@H](CO)N3CCCCN(C(=O)C4CC4)C[C@@H]23)cc1` gave AF4-AF9 inh -3, RAD52 anneal inh 5 and CASP6 VEID inh 2.
Cc1ccc(NC(=O)Nc2ccon2)cc1Cl was read as NSD2 inh -1, AF4-AF9 inh -2, RAD52 anneal inh -10, CASP6 VEID inh 1 and rRNA inh HTS -34*.
Screening COc1cccc(CN2C[C@@H]3N[C@H](C2)C3c2ccc(-c3ccncc3)cc2)c1 (some centres undefined) returned AF4-AF9 inh 11, RAD52 anneal inh -8, CASP6 VEID inh 4 and rRNA inh HTS 1.
`CCOc1ccccc1N1CCN(C(=O)c2ccc3[nH]c4c(c3c2)CCCC4)CC1` gave NSD2 inh 3, AF4-AF9 inh 3, RAD52 anneal inh -13, CASP6 VEID inh 1 and rRNA inh HTS -27*.
For CCc1ccc2c(CN3CCC(C(=O)OC)CC3)cc(=O)oc2c1 the results were NSD2 inh -3, AF4-AF9 inh -5, RAD52 anneal inh -12, CASP6 VEID inh -1 and rRNA inh HTS -22*.
COc1ccc(C)cc1NCc1cc(=O)oc2cc(-c3ccccc3)c(O)cc12 was read as NSD2 inh -1.
For CCc1ccccc1NC(=O)CNC(=O)CCc1nc2sc3c(c2c(=O)[nH]1)CCCC3 the results were NSD2 inh 5, AF4-AF9 inh -1, RAD52 anneal inh -58, CASP6 VEID inh 36* and rRNA inh HTS 11.
Cc1cccc(N=C2NC(=O)/C(=C/c3cccn3C)S2)c1C was read as NSD2 inh 17, AF4-AF9 inh 5, RAD52 anneal inh -66, CASP6 VEID inh 6 and rRNA inh HTS -26*.
Screening CC(C)CC#Cc1ccc2c(c1)O[C@@H](CN(C)C(=O)C1CCCCC1)[C@H](C)CN([C@H](C)CO)S2(=O)=O returned AF4-AF9 inh 4, RAD52 anneal inh -3, CASP6 VEID inh 3 and rRNA inh HTS 3.
COc1ccc2c3c(n(C)c2c1)[C@H](CO)N(C(C)=O)CC31CN(Cc2cccnc2)C1 was read as rRNA inh HTS 0.
Screening COc1ccc(S(=O)(=O)N2CCCCC2C)cc1 (centres undefined) returned NSD2 inh -3, AF4-AF9 inh 29*, RAD52 anneal inh 5, CASP6 VEID inh -2 and rRNA inh HTS -3.
For N#C[C@H]1[C@@H](c2ccc(C3=CCCC3)cc2)[C@@H](CO)N1C(=O)Nc1ccccc1F the results were AF4-AF9 inh -2, RAD52 anneal inh -7, CASP6 VEID inh 2 and rRNA inh HTS 1.
Screening CCOc1ccc(C(=O)Nc2ccc3nc(N4CCN(CC)CC4)cc(C)c3c2)cc1 returned NSD2 inh -1, AF4-AF9 inh 0, RAD52 anneal inh 11, CASP6 VEID inh -5 and rRNA inh HTS 4.
For C/C=C/c1ccccc1[C@H]1[C@@H](C#N)N(c2ncc(CC)s2)[C@@H]1CO the results were AF4-AF9 inh 3, RAD52 anneal inh 65*, CASP6 VEID inh 3 and rRNA inh HTS -6.
For CCc1nc2ccc(C(=O)NCc3ccccc3OC)cn2c1N(C)Cc1ccc(N(C)C)cc1 the results were NSD2 inh 3, AF4-AF9 inh 26*, RAD52 anneal inh -101 and CASP6 VEID inh -3.
C[C@@H]1CCCCO[C@@H](CN(C)C(=O)c2ccncc2)[C@H](C)CN([C@H](C)CO)C(=O)c2cc(NS(=O)(=O)c3ccc(Cl)cc3)ccc2O1 was read as AF4-AF9 inh -1, RAD52 anneal inh 9, CASP6 VEID inh -1 and rRNA inh HTS -1.
`COc1ccc(-c2ccc(SCC(=O)c3cccs3)nn2)cc1OC` gave NSD2 inh -2, AF4-AF9 inh -1, RAD52 anneal inh -35, CASP6 VEID inh 4 and rRNA inh HTS -34*.
`COc1ccc(CCC(=O)Nc2ccc(S(=O)(=O)Nc3ncccn3)cc2)cc1` gave NSD2 inh -1, AF4-AF9 inh -3, RAD52 anneal inh -39 and CASP6 VEID inh -2.
O=c1[nH]c(=S)[nH]cc1Oc1ccc(Cl)cc1Cl was read as NSD2 inh 0, AF4-AF9 inh 0, RAD52 anneal inh -7, CASP6 VEID inh -6 and rRNA inh HTS -25*.
Screening CN(C=O)c1ccc(CSc2ccccc2)cc1 returned NSD2 inh 0, AF4-AF9 inh -2, RAD52 anneal inh -8, CASP6 VEID inh -3 and rRNA inh HTS -29*.
For O=C(C[C@@H]1C[C@H]2c3cc(NC(=O)CC4CC4)ccc3O[C@H]2[C@H](CO)O1)NCc1ccccc1F the results were AF4-AF9 inh -1, RAD52 anneal inh 2, CASP6 VEID inh 0 and rRNA inh HTS -5.
O=C(C[C@H]1CC[C@H]2[C@@H](COC[C@H](O)CN2Cc2cccc(Cl)c2)O1)Nc1nccs1 was read as AF4-AF9 inh 3, RAD52 anneal inh -5, CASP6 VEID inh -1 and rRNA inh HTS -3.
For CC(C)CCSc1nc(N2CCOCC2)c2c(c1C#N)CC(C)(C)OC2 the results were NSD2 inh -1.
Screening Nc1nc(-c2cc(O)ccc2[N+](=O)[O-])cc(-c2ccccc2)c1[N+](=O)[O-] returned NSD2 inh -1, AF4-AF9 inh -1, RAD52 anneal inh -48, CASP6 VEID inh 47* and rRNA inh HTS -4.
For Cc1ccc(-c2csc(NCCn3c(-c4ccncc4)nc4ccccc43)n2)cc1 the results were AF4-AF9 inh -6, RAD52 anneal inh -7, CASP6 VEID inh -1 and rRNA inh HTS -21*.
